Here are results for 40 compounds from PubChem BioAssay (NCATS).

Records with an inconclusive call do not appear. Values without a mark were called inactive. Calls come from the whole dose curve; as a rule, active = well fitted curve in the direction sought with a large enough effect; inconclusive = small, poorly fitted or top-dose-only effect, or another doubt; inactive = no such curve, though single readings can be large or run the other way.
% is set by controls: 0 for no effect and ±100 for the full control effect.

The nature of the experiment: qHTS Assay for Identifying Gametocytocidal Compounds (AID 743244).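 Note: actives lower the fluorescent signal which means gametocytes are killed.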 To be noted: P. falciparum 3D7 stage III-V gametocytes, alamarBlue, 72 h; max response: stronger effect = lower value. The text has this: Malaria cases and deaths have dropped 50% in 29 countries since 2000 due to the combined effects of long-lasting insecticidal bednets, indoor residual spraying, and artemisinin-based combination therapies (ACTs). This success has raised hopes for malaria eradication and consequently stimulated interest in developing new reagents that block gametocyte transmission such as novel and safe gametocytocidal drugs. However, previous drug development efforts have focused primarily on the asexual parasites that cause symptoms, but not malaria transmission. Consequently, patients can remain infectious for weeks after the clearance of asexual parasites and clinical symptoms. To be transmitted from person to person via a mosquito, the parasites must switch from asexual to sexual development and produce male and female gametocytes. Malaria gametocytes consist of five stages (I, II, III, IV and V). The late stage gametocytes (III, IV and V) are difficult to be cultured in vitro and the long lifespan of mature gametocytes allows them being transmitted from host to mosquitoes unless they are completely eliminated by gametocytocidal agents. To identify gametocytocidal compounds which are capable of killing late stage P. falciparum gametocytes, a high throughput gametocyte viability assay was employed. This assay uses oxidoreduction indicator, alamarBlue, as a general measure of metabolic activity of gametocytes. Within live cells, the nonfluorescent resazurin is reduced to resorufin, a bright red fluorescence dye. Fluorescence decreases upon treatment of gametocytocidal compounds. P. falciparum gametocyte (3D7 strain) was used in this study.
The 1536-well gametocycidal viability assay was based on the previous method of Tanaka et al. Stage III-V gametocytes were tested against three compound libraries, including 4265 compounds from NCGC pharmaceutical collection, 400 from Malaria Box library, and 550 from an internal collection of kinase inhibitors. Briefly, 2.5 ul/well incomplete medium was dispensed into each well of 1,536-well plates using the Multidrop Combi followed by 23 nl compound transferring using the NX-TR Pintool (WAKO Scientific Solutions, San Diego, CA). Then, 2.5 ul/well of gametocytes was dispensed with a seeding density of 20,000 cells/well using the Multidrop Combi. The assay plates were incubated for 72 h at 37C with 5% CO2. After addition of 5 ul/well of 2X AlamarBlue dye (Life Technologies, cat. no. DAL1100), the plates were incubated for 24 h at 37C with 5% CO2 and then were read in a fluorescence detection mode (Ex = 525 nm, Em = 598 nm) on a ViewLux plate reader (PerkinElmer).
On to `O=c1[nH]c2cc(C(F)(F)F)c(N3CCOCC3)cc2n(CP(=O)(O)O)c1=O`, for which the max response is 2.6%.

Turning to `CC(C)c1cc2c(cc1S(=O)(=O)O)[C@@]1(C)CCC[C@@](C)(C(=O)O)[C@@H]1CC2`, the max response was -8.74%.

Take `OCC(O)CS` (stereo not given): the max response is 0.0928%.

As to `C=CCSCC1Nc2cc(Cl)c(S(N)(=O)=O)cc2S(=O)(=O)N1` (stereo not given), the max response was 15.7%.

Consider `CN1C(=O)CC(c2ccccc2)C1=O` (stereo not given), for which the max response was -11.3%.

In the case of `CC[N+](CC)(CC(=O)Nc1c(C)cccc1C)Cc1ccccc1`, the max response was 7.32%.

As for `NC(=O)CCCCC1CCSS1` (stereo not given), the max response was 0.706%.

For `O=C(O)c1ccc(OCCCOc2ccc(C(=O)O)cc2)cc1`, the max response is 1.74%.

With `Cc1c(N(C)C)c(=O)n(-c2ccccc2)n1C`, the max response was -4.29%.

For the compound `CCCCCCCCCCCCCCCCC(C(=O)O)C(O)(CC(=O)O)C(=O)O` (stereo not given), the max response was 6.09%.

In the case of `C[N+]1(C)CCCC(OC(=O)C(O)(c2ccccc2)c2ccccc2)C1` (stereo not given), the max response was 8.34%.

In the case of `Cc1ccsc1C(=CCCN1CCC[C@@H](C(=O)O)C1)c1sccc1C`, the max response was -0.959%.

Turning to `O=C(O)Cn1c(C(=O)Nc2nc(-c3ccccc3Cl)cs2)cc2ccccc21`, the max response was 1.71%.

Regarding `C[C@]1(Cn2ccnn2)[C@H](C(=O)O)N2C(=O)C[C@H]2S1(=O)=O`, the max response is 9.4%.

Take `NC(=O)c1ccc([N+](=O)[O-])cc1Cl`: the max response was -9.98%.

Consider `NC(=O)CC[C@@H](N)C(=O)O`, for which the max response is -2.82%.

As to `CC(=O)N(CC(O)CO)c1c(I)c(C(=O)NCC(O)CO)c(I)c(C(=O)NCC(O)CO)c1I` (stereo not given), the max response is -11.4%.

As to `O=C(Cn1ccnc1[N+](=O)[O-])NCc1ccccc1`, the max response was -2.89%.

As for `COCC(=O)Nc1c(I)c(C(=O)NCC(O)CO)c(I)c(C(=O)N(C)CC(O)CO)c1I` (stereo not given), the max response is 10.5%.

As for `COc1ccc2cc(CCC(C)=O)ccc2c1`, the max response was -1.38%.

Take `CC(=O)OCC(=O)[C@@]1(O)CC[C@H]2[C@@H]3CCC4=CC(=O)C=C[C@]4(C)[C@@]3(F)[C@@H](O)C[C@@]21C`: the max response was 18.9%.

In the case of `CCOC(=O)[C@H](CCc1ccccc1)N[C@@H](C)C(=O)N1CCC[C@H]1C(=O)O`, the max response is -2.72%.

With `O=C(NCN1CCOCC1)c1cnccn1`, the max response was -4.94%.

Consider `CC(=O)OC[C@H]1O[C@@](COC(C)=O)(O[C@H]2O[C@H](COC(C)=O)[C@@H](OC(C)=O)[C@H](OC(C)=O)[C@H]2OC(C)=O)[C@@H](OC(C)=O)[C@@H]1OC(C)=O`, for which the max response is -6.87%.

For `CN/C(=C\[N+](=O)[O-])NCCSCc1csc(CN(C)C)n1`, the max response was 18.9%.

On to `CCN(CC)CC1CCCCN1CC(=O)N1c2ccccc2C(=O)Nc2cccnc21` (stereo not given), for which the max response was 3.31%.

On to `CC(C)=CCC/C(C)=C/CO`, for which the max response is 19.8%.

`OC(CCN1CCCC1)(c1ccccc1)C1CCCCC1` (stereo not given): the max response was 3.62%.

As to `CCOc1ccc(C(=O)OCCN(CC)CC)cc1`, the max response is 4.91%.

For `CN1C(C)(C)CCCC1(C)C`, the max response is -1.65%.

`CCc1nnc(NS(=O)(=O)c2ccc(N)cc2)s1`: the max response is -5.5%.

`O=C(O)CNC(=O)c1ccccc1I`: the max response is -0.623%.

Take `NCC1CCC(C(=O)Oc2ccc(CCC(=O)O)cc2)CC1` (stereo not given): the max response was 9.03%.

As to `O=C(Cn1ccnc1[N+](=O)[O-])NCCO`, the max response was 11.8%.

With `O=C(O)CCC(=O)O`, the max response is 4.69%.

Turning to `C[C@@H]1O[C@@H](OC[C@H]2O[C@@H](Oc3c(-c4ccc(O)c(O)c4)oc4cc(O)cc(O)c4c3=O)[C@H](O)[C@@H](O)[C@@H]2O)[C@H](O)[C@H](O)[C@H]1O`, the max response was 3.71%.

Consider `C[C@H]1COc2c(C3(N)CC3)c(F)cc3c(=O)c(C(=O)O)cn1c23`, for which the max response is -1.28%.

Regarding `COc1ccccc1Oc1c(NS(=O)(=O)c2ccc(C(C)(C)C)cc2)nc(-c2ncccn2)nc1OCCO`, the max response was -3.79%.

For the compound `COc1ccc(O)cc1`, the max response was -2.64%.

`Nc1ncnc(Nc2ccccc2)n1`: the max response was -1.5%.
